Test results published in PubChem BioAssay AID743397 (Broad Institute, 2014).
Out of some 340,000 compounds screened, about 330 (0.097%) were called active. For the sample, actives were picked, then their nearest neighbours and some compounds at random. Values without a mark were called inactive.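 The calls were made as follows: active = mean replicate inhibition of at least 30% and at least 1% of replicates passing that level; inconclusive = only one of the two criteria is met; inactive = neither criterion is met.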

Tested on: Voltage-dependent L-type calcium channel subunit alpha-1D (CaV1.3) ICDI/IQ interaction
Test: Disruptors of the CACNA1D IQ motif to Ca2+-dependent inactivation inhibitor domain association, primary screening, Förster resonance energy transfer in intact living cells, one concentration (AID 743397);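 also: 0% = median of the neutral control wells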
Details: HEK cells, CFP/YFP FRET ICDI-IQ, plate reader, 10 min; at 12.3 µM; hits give high values; percent FRET-ratio fall versus neutral wells

SMILES	inhibition
Cc1ccc(C)c(CN2CCC(CNC(=O)C3CCCN(c4ncnc5c4nc4n5CCCCC4)C3)CC2)c1 (configuration not stated)	-13.7%
O=S1(=O)c2ccc(Br)cc2-n2nncc2CN1Cc1cccc(Cl)c1	-9.71%
O=C(N[C@H](Cc1ccccc1)C(=O)N1CCCN(Cc2cccs2)CC1)[C@H]1O[C@@H](n2ccc(=O)[nH]c2=O)[C@H](O)[C@@H]1O	-3.41%
CCOCCn1c(-c2ccccc2)nc2ccccc21	-20.2%
COc1cccc(CC(=O)N2CCN(C(=O)C(=O)c3cccc(C(F)(F)F)c3)CC2)c1	-9.3%
COc1ccc(-c2ccccc2C2Cc3nnccc3CN2C(=O)Nc2ccccc2)cc1 (configuration not stated)	-4.58%
CCOC(=O)N1CCN(C(=O)C[C@H]2C[C@@]3(C(=O)OC)C(=C[C@H](C4CCCC4)O[C@@H]3C)N(Cc3ccccc3)C2=O)CC1	-8.9%
OC(c1ccccc1)(c1ccccc1)C1CCN(CCCOc2ccc(-c3ccsc3)cc2)CC1	-9.67%
Nc1[nH]c(C(=O)c2ccc(Br)cc2)c(-c2ccc3c(c2)OCO3)c1C(=O)NCCc1c[nH]c2ccccc12	-16.2%
N#Cc1ccc(OCCCN2CCC(C(O)(c3ccccc3)c3ccccc3)CC2)c(F)c1	-9.35%
COC(=O)c1cc2c(c3c4ccccc4n(S(=O)(=O)c4cccc(C)c4)c13)C(=O)N(Cc1ccccc1)C2	-4.46%
CC(=O)Nc1cccc(-c2cc(NC=O)c3ncc(-c4ccc(F)c(Cl)c4)n3c2)c1	-10.8%
O=C(C(=O)N1CCC(CNC(=O)c2cccnc2Cl)CC1)c1cccs1	-10.2%
CCc1ccc(C2=CC(=O)CC(C)(C)C2=O)cc1	-7.01%
CC(=O)c1ccc(-c2cnc3c(NC=O)cc(-c4cccc(NS(C)(=O)=O)c4)cn23)cc1	-5.47%
CCCCNc1cccc2c1S(=O)(=O)N[C@@H](C)CO2	-5.83%
COc1ccc(C2CC(c3cccs3)=NN2C(=O)CSc2nncs2)cc1OC (configuration not stated)	-3.4%
CC[C@H](C)[C@H]1CNC(=O)C(=O)N1CC1CCN(CCc2ccc(OC)c(OC)c2)CC1	-5.2%
COC(=O)C1=C(C)N(Cc2ccc(C(F)(F)F)cc2)C(=NCc2ccc(C(F)(F)F)cc2)NC1c1cccc(Cl)c1 (configuration not stated)	-9.62%

SMILES	inhibition
O=C(NNC(=O)c1ccc(Cl)nc1)c1ccc(Br)cc1	-6.15%
Cc1ccc(O)c(NC(=S)NC(=O)COc2ccc(Br)cc2)c1	40.4% (active)
COC(=O)C1=C(C)N(Cc2cccc(C(F)(F)F)c2)C(=NCc2cccc(C(F)(F)F)c2)NC1c1ccccc1C(F)(F)F (configuration not stated)	-2%
Cc1ccc(C)c(N2C(=O)CS/C2=N\NC(=O)c2ccccc2Cl)c1	-8.17%
COC(=O)C1=C(C(=O)OC)C2C=C(C(C)C)C1C(=O)C2(C)O (configuration not stated)	-3.68%
CC1CCN(CCCn2c(SCC(=O)NC3CCCC3)nc3ccccc3c2=O)CC1	-1.93%
CCCCOCC1CN(CCCC)S(=O)(=O)c2c(Oc3ccc(F)cc3)cccc2O1 (configuration not stated)	-7.83%
CCOC(=O)Cn1c2c(n(-c3ccc(F)cc3)c1=O)C=C(c1ccccc1)[C@@H](C)C(C(=O)N(C)C1CCCCC1)=C2	-5.25%
COC(=O)[C@]12C[C@H](CC(=O)N3CCN(C(=O)C4CC4)CC3)C(=O)N(Cc3ccc4c(c3)OCO4)C1=C[C@H](C(C)(C)C)O[C@@H]2C	-7.42%
Nc1[nH]c(C(=O)c2ccccc2)c(-c2ccc(Cl)cc2Cl)c1C(=O)c1ccccc1	-17.7%
Cc1cc(N2CCN(C(=O)OC(C)(C)C)C[C@H]2C)ccc1N1CCN(Cc2ccccc2)[C@H](C)C1	-7.25%
O=C(NCc1ccccc1)[C@@H]1CCCN1C(=O)[C@@H](NS(=O)(=O)c1ccc(F)cc1F)C1CCCCC1	-2.67%
C=CCN=C1NC(c2ccccc2)C(C(=O)OC)=C(C)N1Cc1ccc(C(F)(F)F)cc1 (configuration not stated)	-6.18%
CN1CCCc2nc(-c3ccccc3)ccc21	-4.26%
Cc1nc(NC(=O)C(C)(C)C)sc1[N+](=O)[O-]	-3.6%
COc1ccc(C2CC(c3cccs3)=NN2C(=O)CSc2nnc(N)s2)cc1OC (configuration not stated)	-6.31%
COC(=O)c1cc2c(c3c4cc(F)ccc4n(S(=O)(=O)c4ccccc4)c13)C(=O)N(Cc1ccccc1OC)C2	-8.18%
Cc1nc2c(OCc3ccc(Cl)cc3Cl)cccn2c1N(C)CC1CC1	-6.39%
